PubChem BioAssay (NCI)
Several values for one entry are separate records, joined by “and”; a condition that tells them apart may be missing. Equal entries are not always repeated. About 83,000 compounds went through this panel and 20% of them were active in at least one assay; those are over-represented in the sample as a whole.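 Step 1: grow cells in 96-well plates. Step 2: add test compound at a single concentration. Step 3: incubate 48 h. Step 4: record percent growth.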 Unmarked numbers belong to inactive results. Activity calls are given as the source filed them. Rule for the calls: active = growth percent below 10; inactive = the rest.

The compounds below were run on MDA-MB-468 breast (assay: NCI-60 one-dose screen, 48 h (100 = growth as untreated, 0 = no growth, -100 = all killed)). Conditions: 10 µM unless noted.

**Q.** `O=C1C=CC(=Nc2cc(Br)c(O)c(Br)c2)C=C1` was tested. Which growth did it give?
**A.** 51.4%

**Q.** Which growth does the source give for `C(=C\c1nc2ccccc2[nH]1)/c1nc2ccccc2[nH]1` here?
**A.** 106%

**Q.** `O=C(CC(CC(=O)c1ccccc1)c1ccccn1)c1ccccc1` was tested. Which growth did it give?
**A.** 102%

**Q.** With `C[C@]12CCc3nc(Nc4ccc(O)cc4)sc3C1=CC[C@@H]1[C@@H]2CC[C@]2(C)/C(=N/NC(N)=S)CC[C@@H]12` as the compound, how does the growth read?
**A.** -58.2% (active)

**Q.** With `O=C1Cc2cc(O)ccc2O1` as the compound, how does the growth read?
**A.** 103%

**Q.** `CC1(C)CC(=O)C2=C(C1)OC(C(=O)c1ccccc1)C2c1cccc(Oc2ccccc2)c1` (centres undefined) was tested. Which growth did it give?
**A.** 33%

**Q.** With `COc1ccc(/C=N/Nc2nc(N/N=C/c3ccc(OC)cc3O)nc(N3CCOCC3)n2)c(O)c1` as the compound, how does the growth read?
**A.** 63.1%

**Q.** For `CCN(Cc1cccc(S(=O)(=O)[O-])c1)c1ccc(C(=C2C=CC(=[N+](CC)Cc3cccc(S(=O)(=O)O)c3)C=C2)c2ccccc2S(=O)(=O)O)cc1`, which growth is on record?
**A.** 92.9%

**Q.** How did the growth turn out when `N#C/C(=C\c1ccc(Cl)cc1)n1nnc2cc(F)c(F)cc21` was run?
**A.** 3.5% (active)

**Q.** Which growth does the source give for `O=C(Nc1cc(C(F)(F)F)cc(C(F)(F)F)c1)c1cc(Cl)ccc1O` here?
**A.** -24% (active) and -1.83% (active)

**Q.** Which growth does the source give for `O=c1ccc2cc3ccccc3cc2[nH]1` here?
**A.** 99%

**Q.** `COc1cc(C2=NN(C(C)=O)C(c3ccc(N4CCOCC4)cc3)C2)cc(OC)c1OC` (centres undefined) was tested. Which growth did it give?
**A.** 96.7%

**Q.** `CC[C@H]1CN2CCc3cc(OC)c(OC)cc3C2C[C@@H]1CC1NCCc2cc(OC)c(OC)cc21` (some centres undefined) was tested. Which growth did it give?
**A.** -59.5% (active)

**Q.** For `COc1cc(OC)c(S(N)(=O)=O)cc1C(C)=O`, which growth is on record?
**A.** 98.4%

**Q.** With `CCCn1cnc2c(c1=N)C(c1ccc(Cl)cc1)c1sc3c(CC)cccc3c1O2` (centres undefined) as the compound, how does the growth read?
**A.** 5.23% (active)

**Q.** How did the growth turn out when `Cc1ccc(C=C2C(=O)NC(=O)NC2=O)cc1` was run?
**A.** 108%

**Q.** Which growth does the source give for `C=Cc1cc[n+](CCCCCCCCCCCC)cc1` here?
**A.** 102%

**Q.** Which growth does the source give for `O=C(Nc1ncc(Cc2cccc(C(F)(F)F)c2)s1)c1ccc2c(c1)OCCO2` here?
**A.** 15.6%

**Q.** For `CCN1C(=O)N(CC)C2C1NC(=S)N2/N=C/C=C/c1ccccc1OC` (centres undefined), which growth is on record?
**A.** -0.348% (active)

**Q.** For `Fc1cccc(CNc2c3ccccc3nc3ccccc23)c1F`, which growth is on record?
**A.** 22%

**Q.** `CCOC(=O)C1=NNC(c2ccc(Cl)cc2)C1C(=O)N1C(=S)NC(=O)C1CC(C)C` (centres undefined) was tested. Which growth did it give?
**A.** 102%

**Q.** How did the growth turn out when `COc1ccc(-c2cs/c(=N\N=C\c3ccc(O)cc3O)n2/N=C/c2ccc(O)cc2O)cc1` was run?
**A.** -23.3% (active)

**Q.** `Cc1nn(-c2cc(=O)[nH]c3ccc(Cl)cc23)c(N)c1C#N` was tested. Which growth did it give?
**A.** 111%

**Q.** Which growth does the source give for `c1coc2occoc=2o1` here?
**A.** 98.6%

**Q.** Which growth does the source give for `CN(C)C(=O)SC1=C(c2c(Cl)cccc2Cl)C(=O)c2ccccc21` here?
**A.** -86.5% (active)

**Q.** For `OC[C@@H](O)C(O[C@@H]1O[C@H](CO)[C@H](O)[C@H](O)[C@H]1O)[C@H](O)[C@@H](O)CO` (some centres undefined), which growth is on record?
**A.** 94.7%

**Q.** With `C/C=C(/C(=C/C)c1ccc(O)cc1)c1ccc(O)cc1` as the compound, how does the growth read?
**A.** -15.5% (active)

**Q.** For `CCOC(=O)C(=Cc1ccccc1F)C(=O)OCC`, which growth is on record?
**A.** 76.7%

**Q.** Which growth does the source give for `CN(C)CCN(C)CC(C)(C)C(=O)/C=C/c1ccc(Cl)cc1` here?
**A.** -46.2% (active)

**Q.** For `CCN(CC)CC(=O)Nc1ccc2ncnc(Nc3ccc(Oc4cccc(F)c4)c(Cl)c3)c2c1`, which growth is on record?
**A.** 13.6%

**Q.** Which growth does the source give for `C[C@@H]1C[C@H]2C(=O)O[C@@H](C)[C@H](NC(=O)[C@H](Cc3cc(F)cc(F)c3)NC(=O)Nc3ccc(Cl)cc3F)C(=O)N3C[C@H](O)C[C@H]3C(=O)N3CCN(C)C[C@H]3C(=O)N[C@@H](C)C(=O)N2C1` here?
**A.** 11.5%

**Q.** How did the growth turn out when `Cn1cc(-c2noc(-c3cn(C)c4ncccc34)n2)c2cc(Cl)ccc21` was run?
**A.** 91.3%

**Q.** `CCNC(=O)Oc1ccc(/C(=C(/C)Cc2ccc(OC)cc2)c2ccc(OCCN3CCCC3)cc2)cc1` was tested. Which growth did it give?
**A.** 61.9%

**Q.** With `Nc1c(C(=O)Nc2cccc3ccccc23)sc2nc3c(cc12)CCCCCC3` as the compound, how does the growth read?
**A.** 30.7%

**Q.** `Cc1c(C)c2c(c(C)c1NC(=O)CCCCCCC(=O)O)CCC(C)(CCCC(C)CCCC(C)CCCC(C)C)O2` (centres undefined) was tested. Which growth did it give?
**A.** 90.1%

**Q.** With `Cc1ccc2c(c1)C13C(=C2Br)CCCN1C(=O)c1ccccc13` (centres undefined) as the compound, how does the growth read?
**A.** 69.8%

**Q.** `O=C(COc1ccc(/C=C2\C(=O)Nc3ccc(F)cc32)cc1)Nc1ccccc1` was tested. Which growth did it give?
**A.** 98.5%

**Q.** `Cc1[nH]c(/C=C/C(=O)c2ccc(C(F)(F)F)c(F)c2)c(C)c1C(=O)NCC(C)C` was tested. Which growth did it give?
**A.** 93.6%

**Q.** How did the growth turn out when `O=C(CCCl)OCCOc1ccccc1` was run?
**A.** 107%
